Data as given in PubChem BioAssay.
Calls of active or inactive are those of the source. Unless noted, the rule behind the calls is not given here.

Tests used:
[1] = compound effects on lung adenocarcinoma cell viability – A549, calcein-AM fluorescence, 48 h, basal, profiling panel (AID 1162); conditions: higher = more signal; note: test concentration not given here
[2] = compound effects on differentiated 3T3-L1 adipocyte viability – cell-based, 3T3-L1 adipocytes, calcein-AM fluorescence, 48 h, basal, profiling panel (AID 1163); conditions: 3T3-L1 adipocytes viability, higher = more signal; note: test concentration not given here
[3] = compound effects on hepatocellular carcinoma cell viability – HepG2, calcein-AM fluorescence, 48 h, basal, profiling panel (AID 1164); conditions: higher = more signal; note: test concentration not given here
[4] = compound effects on multiple myeloma cell viability – MM1S, calcein-AM fluorescence, 48 h, basal, profiling panel (AID 1165); conditions: higher = more signal; note: test concentration not given here
[5] = calcein-AM signal in unstimulated myeloma cells – cell-based, calcein-AM fluorescence, 48 h, PK04 Diversity Set, profiling panel (AID 1166); conditions: RPMI8226 myeloma viability, higher = more signal;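 note: cells grown under basal conditions without added stimulus; test concentration not given here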
[6] = JC-1 mitochondrial signal, unstimulated HepG2 cells – cell-based, JC-1 fluorescence, 24 h, 100 nL compound, profiling panel (AID 1167); conditions: HepG2 mitochondrial potential, higher = more signal; note: test concentration not given here
[7] = JC-1 mitochondrial signal, unstimulated adipocytes – cell-based, JC-1 fluorescence, 3T3-L1 adipocytes, 24 h, 100 nL compound, profiling panel (AID 1168); conditions: JC-1 mitochondrial fluorescence, higher = more signal, called active from +8 up or from −8 down; note: test concentration not given here
[8] = JC-1 mitochondrial signal, unstimulated myeloma cells – cell-based, JC-1 fluorescence, RPMI8226, 24 h, 100 nL compound, profiling panel (AID 1169); conditions: JC-1 mitochondrial potential fluorescence, higher = more signal; note: test concentration not given here
[9] = JC-1 mitochondrial signal, unstimulated MM1S myeloma – cell-based, JC-1 fluorescence, 24 h, 100 nL compound, profiling panel (AID 1170); conditions: MM1S mitochondrial potential, higher = more signal; note: test concentration not given here
[10] = resazurin metabolic signal in A549 cells – cell-based, resazurin fluorescence, 24 h, PK04 Diversity Set, profiling panel (AID 1171); conditions: A549 viability, higher = more signal, called active from +8 up or from −8 down; note: test concentration not given here
[11] = resazurin metabolic signal in HepG2 cells – cell-based, resazurin fluorescence, 24 h, PK04 Diversity Set, profiling panel (AID 1172); conditions: HepG2 viability, higher = more signal; note: test concentration not given here
[12] = budding yeast growth changes without added modifier – OD600, strain BY4716, 24 h, basal condition, primary screen (AID 1173); conditions: S. cerevisiae BY4716 growth, OD600, 24 h; higher = more signal, called active from +8 up or from −8 down
[13] = viability profiling in MM1S myeloma cells – cell-based, resazurin fluorescence, basal, 24 h, PK04 Diversity Set, profiling panel (AID 1174); conditions: higher = more signal, called active from +8 up or from −8 down; note: test concentration not given here
[14] = molecular target: Dihydroorotate dehydrogenase (quinone), mitochondrial (Plasmodium falciparum (isolate 3D7)) (UniProt Q08210); experiment: inhibition of P. falciparum DHODH – biochemical, C-terminal His tag, absorbance 600 nm, primary screen (AID 1175); conditions: PfDHODH enzyme, DCIP absorbance 600 nm; higher = more signal, called active from +8 up or from −8 down;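 note: recombinant parasite enzyme with a five histidine tag at its C terminus; test concentration not given here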
[15] = inhibition of PAO1 biofilm formation – strain PAO1, LB-PBS medium, absorbance 600 nm, primary screen (AID 1176); note: test concentration not given here; conditions: P. aeruginosa PAO1 growth/biofilm, A600, 12 h; higher = more signal
[16] = growth modulation of vineyard yeast isolate – strain RM11-1a, OD600, basal, 24 h, primary screen (AID 1177);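 note: cultures grown under basal conditions with no added stressor; test concentration not given here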; conditions: S. cerevisiae RM11-1a growth, OD600, 24 h; higher = more signal, called active from +8 up or from −8 down
[17] = growth of efflux-deficient E. coli DRC39 – strain DRC39, OD650, 24 h, E. coli filamentation inducers, primary screen (AID 1178);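 note: growth measured as culture turbidity by optical density at 650 nm; test concentration not given here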; conditions: E. coli DRC39 acrAB, higher = more signal, called active from +8 up or from −8 down
[18] = growth of efflux-deficient E. coli DRC39 – strain DRC39, OD650, 48 h, E. coli filamentation inducers, primary screen (AID 1179);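 note: screen aims at cell division blockers that make cells filament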; conditions: E. coli DRC39 delta-acrAB growth, higher = more signal, called active from +8 up or from −8 down
[19] = viability profiling in RPMI8226 myeloma cells – cell-based, resazurin fluorescence, basal, 24 h, PK04 Diversity Set, profiling panel (AID 1180); conditions: higher = more signal;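 note: RPMI8826 multiple myeloma cell line at 5000 cells per well; test concentration not given here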
[20] = molecular target: E3 ubiquitin-protein ligase XIAP (Homo sapiens) (UniProt P98170); experiment: small molecules binding XIAP protein – biophysical, small-molecule microarray, fluorescence 635 nm, primary screen (AID 1181); conditions: higher = more signal;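 note: score merges 667 nm emission and signal to noise over triplicate slides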
Sequence of E3 ubiquitin-protein ligase XIAP (Homo sapiens) (P98170 whole entry, looked up): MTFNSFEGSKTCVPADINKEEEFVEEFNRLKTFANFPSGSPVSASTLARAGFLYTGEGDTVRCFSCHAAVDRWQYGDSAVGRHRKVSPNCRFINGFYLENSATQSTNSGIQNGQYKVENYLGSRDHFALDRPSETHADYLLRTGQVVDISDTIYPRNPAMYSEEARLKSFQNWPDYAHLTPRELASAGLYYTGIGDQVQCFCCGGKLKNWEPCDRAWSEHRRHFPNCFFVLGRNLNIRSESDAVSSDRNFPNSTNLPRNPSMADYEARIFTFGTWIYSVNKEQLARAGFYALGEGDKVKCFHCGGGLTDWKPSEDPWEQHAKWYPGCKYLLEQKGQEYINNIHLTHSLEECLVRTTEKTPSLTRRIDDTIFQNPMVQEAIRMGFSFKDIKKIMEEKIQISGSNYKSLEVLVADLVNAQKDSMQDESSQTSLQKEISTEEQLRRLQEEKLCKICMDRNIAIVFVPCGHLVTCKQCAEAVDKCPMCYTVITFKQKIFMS

Sequence of Dihydroorotate dehydrogenase (quinone), mitochondrial (Plasmodium falciparum (isolate 3D7)) (Q08210 whole entry, looked up): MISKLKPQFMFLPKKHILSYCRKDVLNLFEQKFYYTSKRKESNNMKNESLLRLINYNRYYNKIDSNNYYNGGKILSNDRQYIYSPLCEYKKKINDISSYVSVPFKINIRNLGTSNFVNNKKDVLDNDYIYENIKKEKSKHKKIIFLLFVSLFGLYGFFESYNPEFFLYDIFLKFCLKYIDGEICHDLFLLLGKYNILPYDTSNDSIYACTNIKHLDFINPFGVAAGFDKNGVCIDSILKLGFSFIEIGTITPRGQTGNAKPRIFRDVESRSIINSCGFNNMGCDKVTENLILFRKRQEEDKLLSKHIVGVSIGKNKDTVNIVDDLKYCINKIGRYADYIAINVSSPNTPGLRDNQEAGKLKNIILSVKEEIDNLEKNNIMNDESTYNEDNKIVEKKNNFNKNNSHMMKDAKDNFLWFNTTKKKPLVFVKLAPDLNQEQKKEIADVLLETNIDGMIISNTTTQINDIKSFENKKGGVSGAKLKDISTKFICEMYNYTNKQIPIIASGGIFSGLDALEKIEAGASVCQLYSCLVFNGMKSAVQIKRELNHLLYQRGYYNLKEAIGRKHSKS

SMILES	z-score [1]	z-score [2]	z-score [3]	z-score [4]	z-score [5]	z-score [6]	z-score [7]	z-score [8]	z-score [9]	z-score [10]	z-score [11]	z-score [12]	z-score [13]	composite z-score [14]	z-score [15]	z-score [16]	z-score [17]	z-score [18]	z-score [19]	composite z-score [20]
COC(=O)[C@@]1(Cc2ccc(OC)cc2)[C@H]2c3cc(C(=O)N(C)C)[nH]c3C[C@H]2CN1C(=O)c1ccccc1	-0.974	-0.539	0.683	0.945	0.184	1.46	-0.372 (inactive)	-0.582	-0.488	0.145 (inactive)	-0.576	0.304 (inactive)	-0.798 (inactive)	-0.309 (inactive)	-0.471 (inactive)	0.68 (inactive)	-0.151 (inactive)	0.192 (inactive)	-0.247	-0.147
O=C(N1CCOCC1)[C@@]1(Cc2ccccc2)COC(c2ccc(OCCCO)cc2)=N1	-0.114	0.893	-0.985	-1.6	-0.907	-1.12	0.0409 (inactive)	-0.856	-0.095	0.628 (inactive)	-0.395	-3.37 (inactive)	0.13 (inactive)	-0.641 (inactive)	0.565 (inactive)	-0.428 (inactive)	1.26 (inactive)	0.284 (inactive)	1.15	0.081
Cc1ccc(N2C(=O)c3ccccc3[C@](C)(C(=O)NCCCN(C)C)[C@@H]2c2ccc(CO)cc2)nc1	0.235	0.85	-0.153	-0.629	-0.444	-0.53	-0.419 (inactive)	-0.884	-0.29	0.31 (inactive)	0.218	-0.742 (inactive)	-0.296 (inactive)	0.0135 (inactive)	0.084 (inactive)	-0.764 (inactive)	-0.0003 (inactive)	-0.575 (inactive)	-0.0858	-0.158
COC(=O)C1(Cc2ccccc2)C=C2C(=C(C)C(=O)C2C)CN1 (stereo not given)	-0.865	0.45	0.159	0.232	0.213	-0.237	-0.046 (inactive)	0.151	-0.762	-1.21 (inactive)	-0.896	1.1 (inactive)	-0.86 (inactive)	-1.98 (inactive)	0.452 (inactive)	-0.527 (inactive)	0.858 (inactive)	1.2 (inactive)	-0.625	-0.168
CC(C)(C)N1CC=CC23O[C@@H]4/C=C\CCCOC(=O)C4[C@H]2C(=O)N(CCCCCO)[C@@H]3C1=O (stereo not given in full)	-0.373	1.03	-0.927	1.59	0.382	-0.0838	0.186 (inactive)	0.116	-0.00811	-0.543 (inactive)	-0.144	0.309 (inactive)	0.0676 (inactive)	-0.22 (inactive)	0.481 (inactive)	-0.746 (inactive)	0.0531 (inactive)	-0.0503 (inactive)	-0.119	-0.11
CN(C)CCCNC(=O)[C@@]1(C)c2ccccc2C(=O)N(Cc2ccc(OC(F)(F)F)cc2)[C@H]1c1ccc(CO)cc1	0.173	0.886	-0.261	-0.0385	0.513	1.88	-0.422 (inactive)	-0.136	0.197	0.074 (inactive)	-0.732	-1.69 (inactive)	-1.18 (inactive)	-0.397 (inactive)	0.236 (inactive)	-0.164 (inactive)	0.967 (inactive)	-1.26 (inactive)	0.415	-0.156
CC(C)(C)N1CC=CC23O[C@@H]4C=CCOC(=O)[C@@H]4[C@H]2C(=O)N(CCO)[C@@H]3C1=O (stereo not given in full)	-0.247	-0.229	-0.112	0.0476	-0.46	-0.731	0.316 (inactive)	0.0281	-0.537	-0.465 (inactive)	-0.237	0.377 (inactive)	-0.0504 (inactive)	-0.0529 (inactive)	-0.994 (inactive)	0.0505 (inactive)	0.0531 (inactive)	-0.147 (inactive)	-0.167	-0.0969
COc1ccc(C(O)C2C=CC3C(=O)NC(=O)C3N2Nc2ccc(Cl)cc2Cl)c2ccccc12 (stereo not given)	-1.88	0.0133	-2.36	-3.8	-3.99	-3.88	0.564 (inactive)	-1.1	0.533	-1.29 (inactive)	-2.19	-9.94 (active)	-0.423 (inactive)	0.167 (inactive)	1.28 (inactive)	0.361 (inactive)	-0.0977 (inactive)	-0.626 (inactive)	-1.09	-0.0118
C=CCNC(=O)[C@H]1[C@@H]2C(=O)O[C@@H](c3ccccc3)[C@@H](c3ccccc3)N2[C@@H](c2ccc(OCCO)cc2)[C@]12C(=O)Nc1ccc(C#CC3(O)CCCCCC3)cc12	1.17	1.36	-0.0346	-2.27	-1.41	-1.57	0.43 (inactive)	-0.819	-0.535	1.31 (inactive)	-0.311	0.868 (inactive)	-0.823 (inactive)	-0.0685 (inactive)	0.898 (inactive)	2.62 (inactive)	0.352 (inactive)	0.988 (inactive)	-0.987	-0.224
CC(C)c1nc2cc(Br)ccc2c(=O)o1	-0.374	0.124	-1.32	0.345	-0.262	-0.0593	0.316 (inactive)	0.593	-0.259	0.0924 (inactive)	0.693	1.25 (inactive)	-0.47 (inactive)	0.374 (inactive)	0.13 (inactive)	0.0542 (inactive)	0.692 (inactive)	1.24 (inactive)	0.0076	0.0705
C=CC[C@@]1(C(=O)N(C)C)N=C(c2ccc(OCCCO)cc2)O[C@@H]1c1ccccc1CN=[N+]=[N-]	1.01	-0.114	1.41	-1.81	-1.58	1.67	0.53 (inactive)	-0.797	-0.479	0.189 (inactive)	-0.0494	-0.266 (inactive)	-0.138 (inactive)	0.59 (inactive)	-0.345 (inactive)	0.586 (inactive)	0.159 (inactive)	0.374 (inactive)	-0.368	-0.163
COCCn1c(C(=O)N(C)C)cc2c1C[C@H]1CN(C(=O)c3ccccc3)[C@@](Cc3ccc(OC)cc3)(C(=O)OC)[C@@H]21	-0.615	-0.61	0.33	-0.479	-0.843	0.564	-0.722 (inactive)	0.0961	-1.52	-0.437 (inactive)	-0.17	1.63 (inactive)	-1.43 (inactive)	-0.271 (inactive)	0.784 (inactive)	1.03 (inactive)	-0.134 (inactive)	-0.289 (inactive)	-1.81	0.131
COC(=O)C(CC#Cc1ccc2c(c1)[C@]1(C(=O)N2)[C@H](C(=O)NC[C@H](O)c2ccccc2)[C@H]2C(=O)O[C@H](c3ccccc3)[C@H](c3ccccc3)N2[C@@H]1c1ccccc1OCCO)C(=O)OC	-0.101	1.14	-0.272	-3.29	-4.57	-0.0353	1.82 (inactive)	-1.16	-2.1	0.422 (inactive)	0.786	1.42 (inactive)	-7.38 (inactive)	-7.26 (inactive)	1.7 (inactive)	1.6 (inactive)	0.0386 (inactive)	-0.477 (inactive)	-6.76	-0.0629
C=C(CCCC)C(=O)CC[C@@H](OC(=O)c1ccccc1-c1ccccc1C(=O)O)c1ccccc1OCCO	1.54	2.03	-0.29	-3.39	-3.95	-0.688	0.306 (inactive)	-0.67	-0.203	0.573 (inactive)	-0.174	-2.49 (inactive)	-0.608 (inactive)	-1.35 (inactive)	0.118 (inactive)	-1.61 (inactive)	0.625 (inactive)	0.403 (inactive)	-1.49	0.269
CCOC(=O)C1=CC[C@@H](c2ccccc2)N(S(=O)(=O)c2ccc(C)cc2)[C@H]1c1ccccc1I	-0.855	-1.01	-0.47	-0.676	-0.965	1.5	-1.61 (inactive)	1.14	-1.16	0.998 (inactive)	0.76	1.25 (inactive)	-0.0131 (inactive)	-0.158 (inactive)	1.05 (inactive)	-0.217 (inactive)	0.254 (inactive)	0.202 (inactive)	-1.16	-0.123
O=C1C2C=CC(C(O)c3cccs3)N(Nc3ccc([N+](=O)[O-])cc3)C2C(=O)N1c1ccccc1 (stereo not given)	-0.792	-1.01	1.43	-0.752	-0.85	-0.841	-0.728 (inactive)	0.569	-1.46	0.644 (inactive)	0.626	0.348 (inactive)	-0.125 (inactive)	-1.63 (inactive)	0.89 (inactive)	-0.0522 (inactive)	-0.958 (inactive)	-0.0047 (inactive)	-0.182	-0.177
